# In PubChem BioAssay (EPA / NIEHS):
# Inconclusive results are not listed. The source made the active and inactive calls. Rule for the calls: active = hit-call score of the fitted dose curve at least 0.9, where 1 is the maximum; inconclusive = response in the unintended direction; inactive = score below 0.9.
# What was measured:
# [1] = biological target: human Androgen Receptor (AR), AR (gene 367) (UniProt P10275); assay: NVS_NR_hAR: NovaScreen (NVS) Nuclear Receptor Binding Assay for human Androgen Receptor (AR) (AID 2283332)
# Chain of human Androgen Receptor (AR), AR (gene 367) (P10275 whole entry, looked up): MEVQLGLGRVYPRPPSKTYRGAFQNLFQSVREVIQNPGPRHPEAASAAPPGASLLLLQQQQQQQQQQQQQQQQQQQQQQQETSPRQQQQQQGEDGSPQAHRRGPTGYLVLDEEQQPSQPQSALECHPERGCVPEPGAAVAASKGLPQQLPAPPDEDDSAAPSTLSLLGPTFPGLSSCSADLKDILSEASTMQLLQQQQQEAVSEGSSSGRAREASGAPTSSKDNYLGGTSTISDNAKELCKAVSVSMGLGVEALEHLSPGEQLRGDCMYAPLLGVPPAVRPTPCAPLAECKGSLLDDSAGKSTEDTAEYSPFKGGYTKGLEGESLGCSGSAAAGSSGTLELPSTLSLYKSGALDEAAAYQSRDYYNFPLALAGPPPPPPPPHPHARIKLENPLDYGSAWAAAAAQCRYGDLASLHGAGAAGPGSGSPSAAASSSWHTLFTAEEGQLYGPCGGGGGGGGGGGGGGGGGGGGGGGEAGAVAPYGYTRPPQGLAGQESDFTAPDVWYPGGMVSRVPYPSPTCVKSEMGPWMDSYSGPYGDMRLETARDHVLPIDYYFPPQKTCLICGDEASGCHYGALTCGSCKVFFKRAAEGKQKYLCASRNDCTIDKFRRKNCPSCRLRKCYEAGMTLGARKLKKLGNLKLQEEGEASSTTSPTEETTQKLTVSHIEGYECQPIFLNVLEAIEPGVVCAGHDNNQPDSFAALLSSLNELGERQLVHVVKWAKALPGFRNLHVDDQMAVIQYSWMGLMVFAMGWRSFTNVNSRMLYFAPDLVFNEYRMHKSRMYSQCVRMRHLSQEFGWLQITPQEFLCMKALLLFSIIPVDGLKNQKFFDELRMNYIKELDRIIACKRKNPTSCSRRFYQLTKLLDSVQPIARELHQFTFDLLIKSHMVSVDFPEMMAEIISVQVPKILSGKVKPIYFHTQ
# Outline: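 Radioligand competitive binding, scintillation read-out, in cell-free extract from LnCAP, measured 20 h after dosing. Screened first in duplicate at 25 uM, then concentration series for actives; activity fitted against DMSO.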
# [2] = biological target: rat Androgen Receptor (AR), Ar (gene 24208) (UniProt P15207); assay: NVS_NR_rAR: NovaScreen (NVS) Nuclear Receptor Binding Assay for rat Androgen Receptor (AR) (AID 2283366)
# Chain of rat Androgen Receptor (AR), Ar (gene 24208) (P15207 whole entry, looked up): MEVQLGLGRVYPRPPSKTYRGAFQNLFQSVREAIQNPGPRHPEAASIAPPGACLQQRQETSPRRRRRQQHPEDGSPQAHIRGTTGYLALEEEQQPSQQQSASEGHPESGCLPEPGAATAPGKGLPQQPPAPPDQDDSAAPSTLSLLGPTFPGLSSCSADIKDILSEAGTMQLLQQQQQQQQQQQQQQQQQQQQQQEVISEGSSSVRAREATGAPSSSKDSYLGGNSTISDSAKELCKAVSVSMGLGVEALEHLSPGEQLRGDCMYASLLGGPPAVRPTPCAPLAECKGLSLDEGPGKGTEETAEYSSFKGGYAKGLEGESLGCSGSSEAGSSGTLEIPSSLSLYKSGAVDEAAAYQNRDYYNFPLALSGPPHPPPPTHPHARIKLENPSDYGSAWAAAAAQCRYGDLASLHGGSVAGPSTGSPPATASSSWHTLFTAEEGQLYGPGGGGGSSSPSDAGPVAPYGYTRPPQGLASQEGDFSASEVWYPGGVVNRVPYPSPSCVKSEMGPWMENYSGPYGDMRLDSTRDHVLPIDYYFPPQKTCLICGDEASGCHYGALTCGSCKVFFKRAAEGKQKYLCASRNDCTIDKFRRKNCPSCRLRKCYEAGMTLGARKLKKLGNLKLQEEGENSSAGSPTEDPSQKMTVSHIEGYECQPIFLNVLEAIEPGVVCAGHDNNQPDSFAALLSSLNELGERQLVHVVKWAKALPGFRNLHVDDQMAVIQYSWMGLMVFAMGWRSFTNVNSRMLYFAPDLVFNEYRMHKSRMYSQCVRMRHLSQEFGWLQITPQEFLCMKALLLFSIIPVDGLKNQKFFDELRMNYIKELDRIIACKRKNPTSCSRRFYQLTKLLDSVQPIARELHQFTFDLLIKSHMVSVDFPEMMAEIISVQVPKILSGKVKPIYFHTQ
# Outline: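 Actives from a duplicate single-concentration (25 uM) primary run went on to concentration series. Displacement of radioligand was counted by filtration and scintillation, 18 h post-dose, using prostate extracts from testosterone-pretreated rats, with DMSO as baseline.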
# [3] = NVS_IC_rCaBTZCHL: NovaScreen (NVS) Ion Channel Assay for Calcium Channel, Type L, Benzothiazepine Site (CaBTZCHL) (AID 2283337)
# Outline: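 Rat cortical membrane preparation incubated 1.5 h with compound and benzothiazepine-site radioligand; loss of filter-bound counts versus DMSO marks displacement. Initial duplicate testing at 25 uM, actives followed up in concentration series.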
# [4] = biological target: rat Mineralocorticoid Receptor (MR), Nr3c2 (gene 25672) (UniProt P22199); assay: NVS_NR_rMR: NovaScreen (NVS) Nuclear Receptor Binding Assay for rat Mineralocorticoid Receptor (MR) (AID 2283355)
# Chain of rat Mineralocorticoid Receptor (MR), Nr3c2 (gene 25672) (P22199 whole entry, looked up): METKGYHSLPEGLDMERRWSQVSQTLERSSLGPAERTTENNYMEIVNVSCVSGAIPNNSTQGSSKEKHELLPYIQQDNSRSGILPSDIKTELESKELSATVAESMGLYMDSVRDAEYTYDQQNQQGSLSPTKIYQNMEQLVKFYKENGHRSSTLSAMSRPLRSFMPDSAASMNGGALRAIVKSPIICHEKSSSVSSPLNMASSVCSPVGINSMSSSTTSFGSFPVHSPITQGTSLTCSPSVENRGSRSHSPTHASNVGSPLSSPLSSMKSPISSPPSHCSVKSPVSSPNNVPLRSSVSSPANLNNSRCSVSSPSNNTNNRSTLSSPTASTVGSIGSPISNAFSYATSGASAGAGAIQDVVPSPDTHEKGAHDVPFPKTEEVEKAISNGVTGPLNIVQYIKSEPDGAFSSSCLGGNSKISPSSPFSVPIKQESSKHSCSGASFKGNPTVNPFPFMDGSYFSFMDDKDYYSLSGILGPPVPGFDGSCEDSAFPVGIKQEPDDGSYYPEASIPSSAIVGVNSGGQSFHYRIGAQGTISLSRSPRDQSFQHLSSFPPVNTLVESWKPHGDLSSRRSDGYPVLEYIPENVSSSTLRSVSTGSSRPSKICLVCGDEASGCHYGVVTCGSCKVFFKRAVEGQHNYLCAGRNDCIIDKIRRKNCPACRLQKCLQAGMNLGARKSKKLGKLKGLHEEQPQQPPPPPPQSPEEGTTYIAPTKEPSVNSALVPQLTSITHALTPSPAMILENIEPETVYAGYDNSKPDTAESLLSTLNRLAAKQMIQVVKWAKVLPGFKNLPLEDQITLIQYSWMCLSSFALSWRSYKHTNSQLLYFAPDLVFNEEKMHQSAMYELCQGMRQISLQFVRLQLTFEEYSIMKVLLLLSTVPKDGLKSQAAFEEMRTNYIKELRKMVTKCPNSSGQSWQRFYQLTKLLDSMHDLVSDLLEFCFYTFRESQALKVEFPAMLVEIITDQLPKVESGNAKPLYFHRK
# Method: NVS_NR_rMR is a biochemical, single-readout assay that uses extracted gene-proteins from Adrenalectomized rat brain supernatant in a tissue-based cell-free assay. Measurements were taken 24 hours after chemical dosing in a 96-well plate.NVS_NR_rMR is one of one assay component(s) measured or calculated from the NVS_NR_rMR assay. It is designed to make measurements of radioligand binding, a form of binding reporter, as detected with scintillation counting signals by Lysate-based radiodetection technology.Data from the assay component NVS_NR_rMR was analyzed into 1 assay endpoint. This assay endpoint, NVS_NR_rMR, was analyzed in the positive analysis fitting direction relative to DMSO as the negative control and baseline of activity. […] Furthermore, this assay endpoint can be referred to as a primary readout, because the performed assay has only produced 1 assay endpoint. […]
# Binding assays used specific radioligands (tritiated, iodinated) with non-radioactive competitive displacement ligands in agonist or antagonist protocols (as indicated) and various reference compounds and inhibitors to titrate specific binding to receptors and transporters. Most enzyme assays (CYPs, kinases, phosphatases, proteases, HDACs) used recombinant protein and specific substrates (fluorescence mostly, some colorimetric and radioactive) and inhibitors, followed by a biochemical separation of substrate and product. […]
# [5] = biological target: Retinoic acid receptor alpha (Homo sapiens) (UniProt P10276); assay: NVS_NR_hRAR_Antagonist: NovaScreen (NVS) Nuclear Receptor Binding Assay for human Retinoic Acid Alpha Receptor Antagonism (RAR) (AID 2283358)
# Chain of Retinoic acid receptor alpha (Homo sapiens) (P10276 whole entry, looked up): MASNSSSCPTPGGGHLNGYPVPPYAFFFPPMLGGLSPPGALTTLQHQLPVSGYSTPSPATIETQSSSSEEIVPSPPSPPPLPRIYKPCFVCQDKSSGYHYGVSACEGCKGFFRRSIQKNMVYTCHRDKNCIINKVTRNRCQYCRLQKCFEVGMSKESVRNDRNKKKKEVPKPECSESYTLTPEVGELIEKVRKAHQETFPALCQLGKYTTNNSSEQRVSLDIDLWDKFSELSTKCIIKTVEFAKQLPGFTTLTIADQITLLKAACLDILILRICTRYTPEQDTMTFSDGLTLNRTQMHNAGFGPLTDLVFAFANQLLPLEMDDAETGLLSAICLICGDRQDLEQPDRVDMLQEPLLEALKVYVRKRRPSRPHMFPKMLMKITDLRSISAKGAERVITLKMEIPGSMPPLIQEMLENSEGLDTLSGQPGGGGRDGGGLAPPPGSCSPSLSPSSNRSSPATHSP
# Outline: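 RARalpha antagonism was read by TR-FRET as loss of binding signal versus DMSO, 2 h after chemical addition, in a biochemical format. Single-concentration duplicates (25 uM) were run first, and actives were retested in concentration series.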
# [6] = biological target: human Thyroid Receptor Alpha (TRa), THRA (gene 7067) (UniProt P10827); assay: NVS_NR_hTRa_Antagonist: NovaScreen (NVS) Nuclear Receptor Binding Assay for human Thyroid Receptor Alpha Antagonism (TRa) (AID 2283362)
# Chain of human Thyroid Receptor Alpha (TRa), THRA (gene 7067) (P10827 whole entry, looked up): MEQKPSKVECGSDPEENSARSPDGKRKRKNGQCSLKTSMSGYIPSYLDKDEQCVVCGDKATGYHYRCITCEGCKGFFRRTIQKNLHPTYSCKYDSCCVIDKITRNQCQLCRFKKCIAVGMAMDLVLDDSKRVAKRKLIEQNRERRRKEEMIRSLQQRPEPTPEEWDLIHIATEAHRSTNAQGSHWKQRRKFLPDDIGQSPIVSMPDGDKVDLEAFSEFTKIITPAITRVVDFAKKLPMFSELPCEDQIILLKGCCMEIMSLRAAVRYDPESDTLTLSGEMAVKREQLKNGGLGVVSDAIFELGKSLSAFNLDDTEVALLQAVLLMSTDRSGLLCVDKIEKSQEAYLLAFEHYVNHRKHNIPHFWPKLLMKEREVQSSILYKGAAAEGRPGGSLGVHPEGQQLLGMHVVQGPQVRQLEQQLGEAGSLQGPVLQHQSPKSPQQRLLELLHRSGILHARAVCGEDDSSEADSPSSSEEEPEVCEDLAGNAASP
# Outline: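 Extracted protein, cell-free; 1 h incubation after dosing; AlphaLISA chemiluminescence binding readout. DMSO = baseline/neg ctrl; signal loss = activity. Primary: duplicate, 25 uM; secondary: conc. series on actives.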
smiles,measurement,setting,value
CC(=O)Nc1ccc(N=Nc2cc(C)ccc2O)cc1,AC50,[1],31.4 µM (active)
same,AC50,[2],25 µM (active)
Oc1ccc(Nc2ccccc2)cc1,outcome,[3],inactive
C#C[C@]1(O)CC[C@H]2[C@@H]3CCc4cc(OC)ccc4[C@H]3CC[C@@]21C,outcome,[4],inactive
CC(Cc1ccc(O)c(O)c1)C(C)Cc1ccc(O)c(O)c1 (configuration not stated),AC50,[5],11.7 µM (active)
CCN(Cc1cccc(S(=O)(=O)O)c1)c1ccc(C(=C2C=CC(=[N+](CC)Cc3cccc(S(=O)(=O)O)c3)C=C2)c2ccc(O)cc2S(=O)(=O)[O-])cc1,AC50,[5],7.39 µM (active)
CCCCCCC(C)OC(=O)CCCCC(=O)OC(C)CCCCCC (configuration not stated),outcome,[6],inactive
